Among all 2,100 compounds or so, about 650 (31%) were called active. Inconclusive results (about 16%) are left out. Calls come from the whole dose curve; as a rule, active = well fitted inhibition curve with a large enough effect; inconclusive = small, poorly fitted or top-dose-only effect; inactive = flat fitted curve, though single readings scatter. The list shows a part of the results. A call without a number means that no potency is given here.
Test: qHTS for inhibitors of Vif-A3G interactions: Cherry picks; note: nearly all actives have a fitted effect of over 80% in size
Conditions: HeLa A3G-eYFP + Vif (tagged APOBEC3G with the HIV-1 protein that degrades it), 24 h; Potency: eYFP fluorescence increase; series mostly up to 36.9 µM
In short: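 Cherry-picked compounds tested at several concentrations on A3G-eYFP/Vif HeLa cells for 24 hours; loss of Vif-driven degradation read as eYFP fluorescence by cytometric plate imaging, 488 nm excitation, 500-530 nm emission.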
Potency is the fitted concentration of half-maximal effect.

With `O=[N+]([O-])c1ccc(N/N=C/c2c[nH]c3ccccc23)c(S(=O)(=O)Nc2ccc(Cl)cc2)c1` as the compound, how does the Potency read?
Its Potency is 18.4 µM (active).

Which Potency does the source give for `O=C(COc1ccccc1-c1ccccc1)NN=C1CCCC1` here?
Its Potency is “inactive”.

For `C[C@@H]1O[C@@H](O[C@@H]2C(=O)c3c(O)cc(O)cc3O[C@H]2c2ccc(O)c(O)c2)[C@H](O)[C@H](O)[C@H]1O`, which Potency is on record?
Its Potency is “inactive”.

Which Potency does the source give for `O=C(Nc1ccc(Cl)cc1)Nc1ccon1` here?
The Potency was “inactive”.

With `Cc1cc2ccccn2c1C(=O)c1ccc([N+](=O)[O-])o1` as the compound, how does the Potency read?
The Potency was 18.4 µM (active).

With `Cn1c(=O)c2cc(NC(=O)NCc3ccc(F)cc3)ccc2n1C/C=C/c1ccccc1` as the compound, how does the Potency read?
Its Potency is “inactive”.

Which Potency does the source give for `O=C(NCc1cccs1)C1CCN(c2ccc(S(=O)(=O)N3CCOCC3)cc2Cl)CC1` here?
The Potency was “inactive”.

For `COc1ccccc1NS(=O)(=O)c1cc([N+](=O)[O-])ccc1N/N=C/c1c(C)[nH]c2ccccc12`, which Potency is on record?
Its Potency is 2.8 µM (active).

With `N#Cc1c(-c2ccc(F)cc2)c(-c2ccc(F)cc2)nn(CCO)c1=O` as the compound, how does the Potency read?
Its Potency is 12.5 µM (active).

Which Potency does the source give for `CC(=O)c1cccc(-c2ccnc3c2CC(C(=O)NCc2ccc(F)c(F)c2)O3)c1` (stereo not drawn) here?
The Potency was “inactive”.

Which Potency does the source give for `O=S(=O)([N-]c1nc2ccccc2nc1-[n+]1ccc(-c2ccncc2)cc1)c1ccccc1` here?
Its Potency is “inactive”.

Which Potency does the source give for `COc1cc(C(=O)c2ccc3c(c2)OCO3)cc(OC)c1OC` here?
The Potency was “inactive”.

With `Cc1ccc(-c2csc(NC3OC(=O)c4ccccc43)n2)cc1` (stereo not drawn) as the compound, how does the Potency read?
Its Potency is “inactive”.

For `Cc1ccccc1-n1c(/C=C/c2c(C)n(C)c3ccccc23)nc2ccccc2c1=O`, which Potency is on record?
Its Potency is 8.2 µM (active).

Which Potency does the source give for `COCCNC(=S)N/N=C(\C)c1ccccc1O` here?
Its Potency is “inactive”.

With `Cc1ccc(Cl)cc1NC(=O)Nc1cn(CC(C)C)c(=O)c2ccccc12` as the compound, how does the Potency read?
Its Potency is “inactive”.

Which Potency does the source give for `COc1ccc(NS(=O)(=O)c2cc(NC(=O)c3ccc(=O)[nH]c3)ccc2N2CCCC2)cc1` here?
Its Potency is “inactive”.

Which Potency does the source give for `CN(C)c1ccc(/C=C/c2ccnc3ccc(Br)cc23)cc1` here?
The Potency was 2.59 µM (active).

With `O=C(/C=C/c1ccco1)NC(=S)Nc1cccc(-c2nc3ccccc3o2)c1` as the compound, how does the Potency read?
The Potency was “inactive”.

For `CC[n+]1c(/C=C/Nc2ccccc2)oc2ccc(OC)cc21`, which Potency is on record?
The Potency was 20.6 µM (active).

For `COc1ccccc1N=C(C)C1=C(O)CC(c2ccccc2)CC1=O` (stereo not drawn), which Potency is on record?
Its Potency is “inactive”.

For `Cc1nc2c3ccccc3n(Cc3ccccc3F)c2s1`, which Potency is on record?
Its Potency is “inactive”.

With `COc1cc(OC)cc(C(=O)Nc2ccc(N3CCN(C(=O)c4cccs4)CC3)cc2)c1` as the compound, how does the Potency read?
Its Potency is “inactive”.

Which Potency does the source give for `CCC(=O)Nc1nonc1-c1nc2ccccc2n1Cc1ccccc1` here?
Its Potency is “inactive”.

With `CCCn1c(SCC(=O)Nc2ccccc2OC)nnc1-c1ccco1` as the compound, how does the Potency read?
Its Potency is “inactive”.

With `N=c1n(CC(=O)c2ccc([N+](=O)[O-])cc2)c2ccccc2n1Cc1ccccc1` as the compound, how does the Potency read?
Its Potency is 18.4 µM (active).

For `CC(=O)Nc1cccc(-c2ccnc3c2CC(C(=O)Nc2ccc(Cl)cc2)O3)c1` (stereo not drawn), which Potency is on record?
The Potency was “inactive”.

For `COc1ccc(N=Cc2oc3ccc4ccccc4c3c2O)cc1`, which Potency is on record?
The Potency was 7.31 µM (active).

For `Cc1nnc(NC(=O)c2sc3nc(-c4cccs4)cc(C(F)(F)F)c3c2N)s1`, which Potency is on record?
The Potency was 9.2 µM (active).

For `CN(C)S(=O)(=O)c1ccc(N2CCCC2)c(C(=O)N2CCN(S(=O)(=O)c3ccc(F)c(F)c3)CC2)c1`, which Potency is on record?
The Potency was “inactive”.

With `COc1ccc(S(=O)(=O)Nc2cccc(-c3ccc4nncn4n3)c2)cc1` as the compound, how does the Potency read?
Its Potency is “inactive”.

Which Potency does the source give for `CN(C)c1ccc(/C=C2\Cc3ccccc3C2=O)cc1` here?
The Potency was 3.26 µM (active).

For `CCN(c1ccc(NC(=O)CCc2nc3sc4c(c3c(=O)[nH]2)CCCC4)cc1)C(C)C`, which Potency is on record?
Its Potency is “inactive”.

For `CCCN(CCC)c1ccc(/C=C/c2ccnc3ccccc23)cc1`, which Potency is on record?
The Potency was 20.6 µM (active).

For `Cc1cc(/C=N/NC(=O)c2cc3ccccc3o2)c(C)n1C`, which Potency is on record?
The Potency was “inactive”.

For `Clc1ccccc1Cn1c(/C=C/c2ccco2)nc2ccccc21`, which Potency is on record?
The Potency was “inactive”.

With `COc1ccc2o/c(=N/NC(=O)c3cccs3)c(C(N)=O)cc2c1` as the compound, how does the Potency read?
The Potency was 14 µM (active).

Which Potency does the source give for `Cc1ccccc1NC(=O)c1ccc2c(c1)c(C)c(C)n2Cc1ccccc1` here?
The Potency was “inactive”.

With `COc1ccc(/C=N/n2cc(-c3ccccc3)nc2N)cc1` as the compound, how does the Potency read?
Its Potency is “inactive”.

With `COc1ccc(-c2n[nH]c3c2CN(C(=O)c2ccc(OC)c(OC)c2)CC3)cc1` as the compound, how does the Potency read?
The Potency was “inactive”.

Which Potency does the source give for `CCOc1ccc(C(C)=O)cc1COc1cccnc1[N+](=O)[O-]` here?
The Potency was “inactive”.

Which Potency does the source give for `CCOC(=O)N1CCN(/C=C(\C#N)c2nc3ccccc3s2)CC1` here?
The Potency was 18.4 µM (active).

Which Potency does the source give for `CCOc1cc(C#N)c(NC(=O)c2cccnc2)cc1OCC` here?
The Potency was “inactive”.

With `O=C(NC(=S)N1CCc2ccccc21)c1ccco1` as the compound, how does the Potency read?
The Potency was “inactive”.

For `COc1cc(/C=C2\SC(=S)N(Nc3ncc(C(F)(F)F)cc3Cl)C2=O)ccc1O`, which Potency is on record?
The Potency was 18.4 µM (active).

With `O=C(O)c1ccc(N/N=C/C(Br)=C/c2ccccc2)cc1` as the compound, how does the Potency read?
The Potency was “inactive”.

For `O=C(NC(=S)Nc1ccccc1N1CCCCC1)c1ccccc1`, which Potency is on record?
The Potency was “inactive”.

Which Potency does the source give for `COc1cc(/C=C(\C#N)c2nc3ccccc3[nH]2)ccc1O` here?
The Potency was 5.8 µM (active).

Which Potency does the source give for `C=CCOC(=O)C1=C(C)Nc2nnnn2C1c1cccs1` (stereo not drawn) here?
The Potency was “inactive”.

For `Cc1ccc2nc(-c3ccccn3)c(NC3CCCC3)n2c1`, which Potency is on record?
The Potency was “inactive”.

Which Potency does the source give for `CC(C)n1cc(NC(=O)c2cc(-c3ccccc3)on2)cn1` here?
The Potency was “inactive”.

Which Potency does the source give for `O=Cc1s/c(=N\S(=O)(=O)c2ccccc2)n(CCCCl)c1Cl` here?
Its Potency is “inactive”.

For `COC(=O)c1cc(Nc2nc3ccccc3nc2NS(=O)(=O)c2ccc(C)cc2)ccc1Cl`, which Potency is on record?
Its Potency is “inactive”.

Which Potency does the source give for `CCSc1nccc(-c2nn(-c3ccc(C)cc3)ccc2=O)n1` here?
The Potency was “inactive”.

For `COc1ccc(NC(=O)c2sc3nc(C(F)(F)F)cc(C)c3c2N)cc1OC`, which Potency is on record?
The Potency was 23.1 µM (active).

For `CNC(=S)N/N=C/c1ccc(N2CCOCC2)s1`, which Potency is on record?
The Potency was “inactive”.

Which Potency does the source give for `Cc1ccc2nccc(/C=C/c3ccc(N(C)C)cc3)c2c1` here?
Its Potency is 16.4 µM (active).

With `COC(=O)c1ccccc1NC(=O)C1CC(=O)N(c2ccc(OC)cc2)C1` (stereo not drawn) as the compound, how does the Potency read?
The Potency was “inactive”.

With `CN1/C(=C/C=C(/C#N)C(N)=O)C(C)(C)c2ccccc21` as the compound, how does the Potency read?
The Potency was “inactive”.

With `NN=C1c2ccccc2C(=O)C1C(=O)C(c1ccccc1)c1ccccc1` (stereo not drawn) as the compound, how does the Potency read?
The Potency was 12.5 µM (active).

Which Potency does the source give for `N#C/C(=C/c1ccc(N2CCCCCC2)o1)c1cccc(F)c1` here?
The Potency was 3.66 µM (active).

With `ClCC1NCC(c2ccccc2Cl)c2c1[nH]c1ccccc21` (stereo not drawn) as the compound, how does the Potency read?
The Potency was “inactive”.

Which Potency does the source give for `COc1cc(/C=C(/C#N)c2nc3ccccc3[nH]2)ccc1OCC(=O)Nc1ccccc1C(C)C` here?
Its Potency is 16.4 µM (active).
